Screens (PubChem)
L3MBTL1 block – qHTS Assay for the Inhibitors of L3MBTL1; Potency, µM (titrated, usually from 57.1 µM), without a hit: top-dose activity, negative = inhibition, hits mostly inhibitors; Lethal(3)malignant brain tumor-like protein 1 (Homo sapiens), Q9Y468; AlphaScreen L3MBTL1–H3K9me1 peptide binding; 230,000 tested, 0.66% active; note: potency is the fitted concentration of half-maximal effect; % is set by controls: 0 for no effect and ±100 for the full control effect; nearly all actives have a fitted effect of over 60% in size
Target sequence (Q9Y468 whole entry, looked up): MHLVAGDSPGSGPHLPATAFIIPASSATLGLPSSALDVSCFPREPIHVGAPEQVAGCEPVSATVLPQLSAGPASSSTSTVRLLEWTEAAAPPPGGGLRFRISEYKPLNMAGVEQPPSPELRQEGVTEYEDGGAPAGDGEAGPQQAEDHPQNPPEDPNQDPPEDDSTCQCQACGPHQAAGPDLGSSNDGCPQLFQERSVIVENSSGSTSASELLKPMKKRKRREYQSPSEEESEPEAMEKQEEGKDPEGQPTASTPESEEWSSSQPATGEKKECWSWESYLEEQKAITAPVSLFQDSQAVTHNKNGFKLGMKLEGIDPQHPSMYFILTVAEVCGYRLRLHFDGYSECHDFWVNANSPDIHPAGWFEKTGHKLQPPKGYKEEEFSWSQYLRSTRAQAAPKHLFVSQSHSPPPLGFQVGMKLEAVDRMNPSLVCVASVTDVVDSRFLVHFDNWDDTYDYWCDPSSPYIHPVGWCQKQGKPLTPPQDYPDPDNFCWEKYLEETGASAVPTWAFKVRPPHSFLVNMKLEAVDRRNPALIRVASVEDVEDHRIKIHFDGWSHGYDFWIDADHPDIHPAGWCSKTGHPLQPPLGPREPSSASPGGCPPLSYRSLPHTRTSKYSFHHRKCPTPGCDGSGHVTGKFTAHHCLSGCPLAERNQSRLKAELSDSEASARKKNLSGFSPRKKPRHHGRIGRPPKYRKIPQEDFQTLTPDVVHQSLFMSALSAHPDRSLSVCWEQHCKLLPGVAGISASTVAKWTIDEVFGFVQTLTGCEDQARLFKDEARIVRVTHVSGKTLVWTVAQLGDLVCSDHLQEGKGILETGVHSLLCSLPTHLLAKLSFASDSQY
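Displacement of a biotinylated histone H3(1-15) peptide monomethylated at Lys9 (75 nM) from L3MBTL1 (50 nM) was measured by AlphaScreen after a 30 min room-temperature compound incubation; cefsulodin titration served as intraplate control.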
BAZ2B block – qHTS Assay for Inhibitors of BAZ2B. AlphaScreen BAZ2B-H3K14Ac peptide displacement. Bromodomain adjacent to zinc finger domain protein 2B (Homo sapiens), Q9UIF8. 360,000 tested, 4.4% active. Potency, µM (titrated, usually from 114 µM), inactives show at the highest dose activity change, negative = inhibition, hits mostly inhibitors; note: potency is the fitted concentration of half-maximal effect; % is set by controls: 0 for no effect and ±100 for the full control effect; nearly all actives have a fitted effect of over 60% in size
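Multi-concentration screen (max 110 uM) measuring displacement of acetylated histone H3 peptide from BAZ2B by AlphaScreen, using 50 nM protein, 50 nM peptide and 10 ug/mL streptavidin donor plus Ni-chelate acceptor beads.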
JMJD2A Tudor inh – qHTS Assay for Inhibitors of JMJD2A-Tudor Domain; Potency, µM (titrated, usually from 114 µM), for inactives: at the highest dose activity change, negative = inhibition, usual class: inhibitors; AID 504339, 2011; AlphaScreen JMJD2A-Tudor / H3K4me3 peptide binding; 390,000 tested, 4.4% active; note: potency is the fitted concentration of half-maximal effect; % is set by controls: 0 for no effect and ±100 for the full control effect; nearly all actives have a fitted effect of over 50% in size
G9a inh – qHTS Assay for Inhibitors of Histone Lysine Methyltransferase G9a; Histone-lysine N-methyltransferase EHMT2 (Homo sapiens), Q96KQ7; G9a H3K9 monomethylation, AlphaScreen, 2 h; Potency, µM (top dose mostly 102 µM), for inactives: top-dose activity, negative = inhibition, actives largely listed as inhibitors; 350,000 tested, 8.8% active; AID 504332, 2011; note: potency is the fitted concentration of half-maximal effect; % is set by controls: 0 for no effect and ±100 for the full control effect; nearly all actives have a fitted effect of over 75% in size
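G9a (20 nM) was preincubated 15 min with compound, then reacted 2 h at room temperature with 500 nM biotin-H3K9 peptide and 20 µM SAM. Monomethyl-H3K9 detected by AlphaScreen using anti-H3K9me1 antibody.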
HP1b chromo inh – HTS for Inhibitors of HP1-beta Chromodomain Interactions with Methylated Histone Tails. AlphaScreen HP1-beta / biotin-H3K9me3 peptide binding. Potency, µM (series often up to 114 µM), for inactives: at the highest dose activity change, negative = inhibition, most hits filed as inhibitors. 390,000 tested, 0.56% active. AID 540317, 2011. Chromobox protein homolog 1 (Homo sapiens), P83916; note: potency is the fitted concentration of half-maximal effect; nearly all actives have a fitted effect of over 70% in size
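AlphaScreen: HP1-beta (50 nM) preformed 30 min with biotin-H3(1-18)K9me3 peptide (50 nM) in PBS pH 7.4, 0.01% Tween-20. Compound added for 30 min at RT, then streptavidin donor/nickel chelate acceptor beads (10 ug/mL) for 30 min.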
PI5P4Ka inh – qHTS for Inhibitors of phosphatidylinositol 5-phosphate 4-kinase (PI5P4K). Phosphatidylinositol 5-phosphate 4-kinase type-2 alpha (Homo sapiens), P48426. PI5P4Kalpha enzyme, ADP-Glo luminescence, 60 min; stronger effect = lower value. max response, %. 330,000 tested, 1.2% active. AID 652105, 2013; active = max response of -50% or lower; inconclusive = between -30% and -50%; inactive = -30% or higher; note: value at the top dose of about 77 µM; % is set by controls: 0 for no effect and ±100 for the full control effect
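Human PI5P4Kalpha with substrate in 0.038 M HEPES pH 7.4, 0.28 mM EGTA, 0.1% CHAPS, 5% DMSO; reaction started with 5 microM ATP (final), 60 min at room temperature. ADP formed read by ADP-Glo luminescence.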
An asterisk follows results filed as active; [ ] = remark or other dose. Most compounds without a hit are left out; they make up all but 11% or so of the library. Unless noted, calls come from the whole dose curve; as a rule, active = well fitted inhibition curve with a large enough effect; inconclusive = small, poorly fitted or top-dose-only effect; inactive = no such curve, though single readings can be large or run the other way.

What do the screens show for `Cc1sc(NC(=O)c2cc(-c3ccccc3)nc3ccccc23)c(C(N)=O)c1C`?
L3MBTL1 block: -5%; BAZ2B block: -29%; JMJD2A Tudor inh: -14%; G9a inh: 15%[59 µM]; HP1b chromo inh: 19%; PI5P4Ka inh: 15

How did Cc1ccc(NC(=O)CN2C(=O)COc3ccc(S(=O)(=O)NC4CCCC4)cc32)cc1Cl do in these assays?
BAZ2B block: -13%; JMJD2A Tudor inh: -27%; G9a inh: -5%[59 µM]; HP1b chromo inh: -15%

Results for COCCn1c(C)cc(/C=C2/NC(=O)N(c3cccc(Cl)c3)C2=O)c1C ?
L3MBTL1 block: -19%; BAZ2B block: -37%; JMJD2A Tudor inh: -24%; G9a inh: 50µM*; HP1b chromo inh: 8%; PI5P4Ka inh: 2

Results for CC(=O)Nc1cc(NC(C)=O)c(N=Nc2ccccc2)cc1C ?
BAZ2B block: -18%; JMJD2A Tudor inh: -28%; G9a inh: 10%; HP1b chromo inh: 20%; PI5P4Ka inh: -2

Results for CC1CCCC(N2CCN(S(=O)(=O)c3ccccc3)CC2)C1 (configuration not stated) ?
BAZ2B block: inconclusive; JMJD2A Tudor inh: 4µM*; G9a inh: 18µM*; HP1b chromo inh: inconclusive; PI5P4Ka inh: -5

What do the screens show for `COc1ccc(/C=C2\SC(=O)N(CCC(=O)N3CCN(C)CC3)C2=O)cc1`?
L3MBTL1 block: 2%; BAZ2B block: -6%; JMJD2A Tudor inh: -8%; G9a inh: 4%; HP1b chromo inh: 23%; PI5P4Ka inh: 3

Results for Cc1ccc(CN2CC(C(=O)Nc3cc(S(C)(=O)=O)ccc3Cl)CC2=O)cc1 (configuration not stated) ?
L3MBTL1 block: -18%; BAZ2B block: 50µM*; JMJD2A Tudor inh: -27%; G9a inh: inconclusive; HP1b chromo inh: 8%; PI5P4Ka inh: -24

How did CC(=O)Nc1ccc(S(=O)(=O)NC2(C(F)(F)F)C(=O)Nc3c2c(=O)[nH]c(=O)n3Cc2ccco2)cc1 (configuration not stated) do in these assays?
L3MBTL1 block: 6%; BAZ2B block: -21%; JMJD2A Tudor inh: -1%; G9a inh: 56µM*; PI5P4Ka inh: 5

Results for COc1ccc(N2CCN(C3CCCN(Cc4ccc(F)cc4)C3)CC2)cc1 (configuration not stated) ?
L3MBTL1 block: -12%; BAZ2B block: inconclusive; JMJD2A Tudor inh: -32%; G9a inh: inconclusive; HP1b chromo inh: -16%; PI5P4Ka inh: -2

How did Cc1ccc(SCC(=O)Nc2ccc(O)c(-c3nc4cc(C)ccc4o3)c2)cc1 do in these assays?
BAZ2B block: -11%; JMJD2A Tudor inh: 8%; G9a inh: 4%[59 µM]; HP1b chromo inh: 68%

Results for O=[N+]([O-])c1cc(S(=O)(=O)N2CCCC2)ccc1NN=C1CCCCC1 ?
L3MBTL1 block: 2%; BAZ2B block: -18%; JMJD2A Tudor inh: -24%; G9a inh: 4%[59 µM]; HP1b chromo inh: 2%; PI5P4Ka inh: 1

Results for O=C(O)/C(=C\c1ccc(-c2ccccc2[N+](=O)[O-])o1)c1ccccc1 ?
L3MBTL1 block: -5%; BAZ2B block: inconclusive; JMJD2A Tudor inh: inconclusive; G9a inh: inconclusive; HP1b chromo inh: -16%; PI5P4Ka inh: -3

What do the screens show for `CCOc1ccccc1NC(=S)Nn1cnnc1`?
BAZ2B block: inconclusive; JMJD2A Tudor inh: 50µM*; G9a inh: 1.8µM*; HP1b chromo inh: inconclusive; PI5P4Ka inh: inconclusive

How did O=C(CSc1n[nH]c(-c2ccccc2Cl)n1)NCCc1ccccc1 do in these assays?
BAZ2B block: 1%; JMJD2A Tudor inh: -14%; G9a inh: -5%[59 µM]; HP1b chromo inh: 17%[57 µM]

What do the screens show for `Cc1ccccc1N1CCN(Cc2c[nH]c3ccccc23)CC1`?
BAZ2B block: inconclusive; JMJD2A Tudor inh: 5µM*; G9a inh: 32µM*; HP1b chromo inh: inconclusive
